Measured values: the supplement of paper PMC9262897, “Low-cost anti-mycobacterial drug discovery using engineered E. coli” (Nature Communications, 2022)
Structures can show the parent of a compound that is named as a salt. ± gives the standard deviation of the averaged measurements.

test system: E. coli TESEC Alr+ wild-type control; experiment: growth (OD600 after 10 h); higher = more growth (less inhibition); details: compound 0.1 mM; raw OD600 reference: median of DMSO wells 0.49, cell-free background 0.052
Procedure: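 TESEC Mtb Alr E. coli (ΔaraC ΔtolC ΔentC Δalr ΔdadX, arabinose-inducible Mtb Alr) or the Alr+ wild-type control strain, grown in defined M9-fructose medium without D-alanine in 96-well plates with Prestwick library compounds at 0.1 mM and 1% DMSO. Low Alr induction is 0.1 µM arabinose and high induction is 10 mM arabinose.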

Row | SMILES | growth
1 | CC(=O)NS(=O)(=O)c1ccc(N)cc1 [Sulfacetamide sodic hydrate] | 0.486 ± 0.053
2 | C[N+](C)(C)CCOC(N)=O [Carbachol] | 0.492 ± 0.011
3 | O=C(O)c1cccnc1 [Niacin] | 0.522 ± 0.086
4 | COC(=O)Nc1nc2cc(Sc3ccccc3)ccc2[nH]1 [Fenbendazole] | 0.56 ± 0.072
5 | CC(=O)OC(C)C[N+](C)(C)C (stereo not given) [Methacholine chloride] | 0.466 ± 0.066
6 | CC(C)(Sc1cc(C(C)(C)C)c(O)c(C(C)(C)C)c1)Sc1cc(C(C)(C)C)c(O)c(C(C)(C)C)c1 [Probucol] | 0.583 ± 0.039
7 | Cc1c(C)c2c(c(C)c1O)CCC(C)(COc1ccc(CC3SC(=O)NC3=O)cc1)O2 (stereo not given) [Troglitazone] | 0.445 ± 0.029
8 | CO[C@H]1/C=C/O[C@@]2(C)Oc3c(C)c(O)c4c(O)c(c5c(nc6cc(C)ccn65)c4c3C2=O)NC(=O)/C(C)=C\C=C\[C@H](C)[C@H](O)[C@@H](C)[C@@H](O)[C@@H](C)[C@H](OC(C)=O)[C@@H]1C [Rifaximin] | 0.0531 ± 0.00076
9 | CC(C)NC[C@H](O)COc1ccc(CC(N)=O)cc1 [(S)-(-)-Atenolol] | 0.528 ± 0.092
10 | CN(C)/N=N/c1[nH]cnc1C(N)=O [Dacarbazine] | 0.51 ± 0.11
11 | CC(=O)[C@H]1CC[C@H]2[C@@H]3C=CC4=CC(=O)CC[C@@]4(C)[C@@H]3CC[C@]12C [Dydrogesterone] | 0.318 ± 0.0089
12 | Clc1ccc(Nc2nnc(Cc3ccncc3)c3ccccc23)cc1 [Vatalanib] | 0.514 ± 0.0082
13 | CC(=O)OCC(CCn1cnc2cnc(N)nc21)COC(C)=O [Famciclovir] | 0.56 ± 0.17
14 | CCN(CCCc1ccccc1)CCCc1ccccc1 [Alverine citrate salt] | 0.48 ± 0.026
15 | CC(C)NCC(O)COc1cccc2[nH]ccc12 (stereo not given) [Pindolol] | 0.474 ± 0.048
16 | CCCCOc1ccc(CC(=O)NO)cc1 [Bufexamac] | 0.437 ± 0.031
17 | CN[C@H]1CC[C@@H](c2ccc(Cl)c(Cl)c2)c2ccccc21 [Sertraline] | 0.0502 ± 0.00068
18 | CC(C)OC(=O)CCC/C=C\C[C@@H]1[C@@H](CC[C@@H](O)CCc2ccccc2)[C@H](O)C[C@@H]1O [Latanoprost] | 0.195 ± 0.059
19 | CN1CCN(C(c2ccccc2)c2ccccc2)CC1 [Cyclizine hydrochloride] | 0.602 ± 0.088
20 | C[N+]1(C)CCC(OC(=O)C(O)(c2ccccc2)C2CCCC2)C1 (stereo not given) [Glycopyrrolate] | 0.575 ± 0.12

Row | SMILES | growth
21 | CN1CCN2c3ncccc3Cc3ccccc3C2C1 (stereo not given) [Mirtazapine] | 0.468 ± 0.035
22 | NCCc1cc[nH]n1 [Betazole hydrochloride] | 0.494 ± 0.066
23 | COc1ccccc1N1CCN(CCCCNC(=O)c2ccc3ccccc3c2)CC1 | 0.374 ± 0.0092
24 | CCCCc1oc2ccccc2c1C(=O)c1cc(I)c(OCCN(CC)CC)c(I)c1 [Amiodarone hydrochloride] | 0.58 ± 0.025
25 | CCc1cc(Cl)c(OC)c(C(=O)NC[C@@H]2CCCN2CC)c1O [S(-)Eticlopride hydrochloride] | 0.567 ± 0.012
26 | Cc1oncc1C(=O)Nc1ccc(C(F)(F)F)cc1 [Leflunomide] | 0.3131 ± 0.0014
27 | COC(=O)C1=C(C)NC(C)=C(C(=O)OC(C)C)C1c1cccc2nonc12 (stereo not given) [Isradipine] | 0.379 ± 0.0051
28 | CCN(CC)CCCC(C)Nc1ccnc2cc(Cl)ccc12 (stereo not given) [Chloroquine diphosphate] | 0.549 ± 0.065
29 | COC1=C(OC)C(=O)C(CCCCCCCCCCO)=C(C)C1=O [Idebenone] | 0.0491 ± 0.0001
30 | COCCOC(=O)C1=C(C)NC(C)=C(C(=O)OC(C)C)C1c1cccc([N+](=O)[O-])c1 (stereo not given) [Nimodipine] | 0.325 ± 0.004
31 | COc1ccc2c(c1)N(C[C@H](C)CN(C)C)c1ccccc1S2 [Methotrimeprazine maleat salt] | 0.477 ± 0.023
32 | CC[C@H]1OC(=O)[C@H](C)[C@@H](O[C@H]2C[C@@](C)(OC)[C@@H](O)[C@H](C)O2)[C@H](C)[C@@H](O[C@@H]2O[C@H](C)C[C@H](N(C)C)[C@H]2O)[C@](C)(O)C[C@@H](C)CN(C)[C@H](C)[C@@H](O)[C@]1(C)O [Azithromycin] | 0.0526 ± 0.00017
33 | CN1CCC(=C2c3ccccc3Sc3ccccc32)CC1 [Pimethixene maleate] | 0.0544 ± 0.0021
34 | CCCOc1ccccc1-c1nc2[nH]nnc2c(=O)[nH]1 [Zaprinast] | 0.507 ± 0.057
35 | CCn1cc(C(=O)O)c(=O)c2cc(F)c(N3CCNCC3)nc21 [Enoxacin] | 0.05513 ± 0.00042
36 | COc1cc2c(cc1OC)C(=O)C(CC1CCN(Cc3ccccc3)CC1)C2 (stereo not given) [Donepezil hydrochloride] | 0.56 ± 0.055
37 | CN(C)CCCN1c2ccccc2Sc2ccccc21 [Promazine hydrochloride] | 0.523 ± 0.031
38 | O=C1CC2(CCCC2)CC(=O)N1CCCCN1CCN(c2ncccn2)CC1 [Buspirone hydrochloride] | 0.454 ± 0.019
39 | CC(CN(C)C)C(C)(O)Cc1ccc(Cl)cc1 (stereo not given) [Clobutinol hydrochloride] | 0.588 ± 0.083
40 | NS(=O)(=O)c1cc2c(cc1Cl)NC(CC1CCCC1)NS2(=O)=O (stereo not given) [Cyclopenthiazide] | 0.513 ± 0.035
